# Reference: ChEMBL document CHEMBL1157539, “Thousands of chemical starting points for antimalarial lead identification” (Nature, 2010)
# How the values were obtained:
# Type in all cases: functional
# [1] = tested on: Plasmodium falciparum; experiment: GSK_TCMDC: Inhibition of Plasmodium falciparum 3D7 in whole red blood cells, using parasite LDH activity as an index of growth. Test compounds present at 2uM
# [2] = tested on: Plasmodium falciparum; experiment: GSK_TCMDC: Inhibition of Plasmodium falciparum Dd2 in whole red blood cells, using parasite LDH activity as an index of growth. Test compounds present at 2uM
# [3] = tested on: HepG2; experiment: GSK_TCMDC: Percent inhibition of human HepG2 cell line. Test compounds present at 10uM.
SMILES,Inhibition [1] [%],Inhibition [2] [%],Inhibition [3] [%]
C=CCOc1ccc(-c2c(C)[nH]c(C)c(Br)c2=O)cc1,98,96,5
Cn1nc(-c2ccc(NC(=O)Nc3cc(C(F)(F)F)ccc3F)cc2)c2cnc(NCCc3c[nH]cn3)nc21.O=C(O)C(F)(F)F,99,56,15
Oc1c(Cl)cc(Nc2nccc(Nc3ccc(Oc4ccccc4)cc3)n2)cc1Cl,99,26,8
COc1ccc(CNc2nc(NCc3ccccc3)c3cc(OC)c(OC)cc3n2)cc1OC,100,99,24
CN1CCN(C(C(=O)NCc2cc(Cl)cc(Cl)c2)c2ccc(Nc3cccc(C(F)(F)F)c3)cc2)CC1 (stereo not given),85,98,49
O=C(Nc1ccc(Cl)c(C(F)(F)F)c1)c1ccc(C(=O)Nc2ccc(Cl)c(C(F)(F)F)c2)cc1,88,27,9
Nc1nc(N)c2c(ccc3c2ccn3C2C=CCCC2)n1 (stereo not given),94,65,68
CC(CN(C)C)C(=O)Nc1ccc(-c2ccc(-c3nc4ccccc4[nH]3)s2)cc1 (stereo not given),100,86,14
NCC1CCCN1Cc1ccc(-c2ccc(-c3nc4cc(C(F)(F)F)ccc4[nH]3)s2)cc1.O=C(O)C(F)(F)F (stereo not given),100,97,31
CC(C)CCN1CCCN(Cc2cccc(NC(=O)c3ccc(Cl)c(Cl)c3)c2)CC1.O=C(O)C(F)(F)F,92,13,35
N=C(N)NN=CC(=O)Nc1ccc(Cl)cc1.O=S(=O)(O)O,100,2,5
COc1ccc2nccc([C@@H](O)CN3CCC(NCc4cc5cccnc5[nH]4)CC3)c2n1.O=C(O)C(=O)O,90,0,7
c1ccc(COc2ccccc2COc2ccccc2-c2ccc3cccnc3n2)cc1,87,95,0
CS(=O)(=O)NCCCNCc1cccc(-c2ccc(-c3nc4ccccc4[nH]3)s2)c1.O=C(O)C(F)(F)F,90,0,24
COc1ccc(CC(=O)NC(CCN2CCC3(CCc4ccccc43)CC2)c2ccc(Cl)c(Cl)c2)cc1 (stereo not given),90,75,28
Cc1cccc2nc(-c3cccc(-c4cccc(CNCC5CCCO5)c4)c3)[nH]c12.O=C(O)C(F)(F)F (stereo not given),100,99,26
COc1ccc(Cl)cc1N1CCN(CCCNC(=O)c2ccc(-c3nc4cc(Cl)c(C)cc4[nH]3)s2)CC1,100,97,0
Cc1ccc(N2C(N)=NC(N)=NC2(C)C)cc1.Cl,96,20,43
CCNC(=O)c1ccc(-n2nc(C)cc2-c2ccccc2)cc1,89,54,11
NCCCNc1ccnc2cc(Cl)ccc12,100,25,14

SMILES,Inhibition [1] [%],Inhibition [2] [%],Inhibition [3] [%]
Br.CC1(C)NC(N)=NC(=N)N1OCC1CCCCC1,94,97,67
O=C(NC1CCN(Cc2ccccc2)CC1)c1csc2nc(-c3ccc(Cl)cc3)cn12,98,14,19
Cl.O=C1CSc2ccc(CNC3CCN(CCc4c(Cl)cnc5ccc(Cl)cc45)CC3)nc2N1,100,92,25
COc1ccc(CNC2CCN(C)CC2)cc1-c1ccc(OC)c(S(=O)(=O)NCc2ccccc2)c1.O=C(O)C(F)(F)F,99,95,10
CCOc1ccc2c(=NN=Cc3ccccc3OC)cc(C)[nH]c2c1,99,93,11
CCN(CCCN1CCCCC1)c1cc(C)nc(Nc2ccc(C)cc2Br)n1.O=C(O)C(F)(F)F,95,27,49
COc1ccc2ncc(F)c(CCN3C[C@H](CNCc4cc(F)c5c(c4)NC(=O)CO5)[C@H](O)C3)c2n1.Cl,94,23,3
CCOC(=O)c1ccc(Nc2cc(Nc3ccc(C(=O)OCC)cc3)nc(C)n2)cc1,99,33,4
COC(=O)c1ccccc1COc1ccc(CC2(NC(=O)[C@H](Nc3ccc(C#N)c4ccccc34)C(C)(C)C)CCCC2)cc1,95,82,1
COc1ccc(-c2cccc(NC(=O)c3cccc(C#N)c3)c2)cc1CN1CCCN(C)CC1.O=C(O)C(F)(F)F,100,99,22
CC(=O)Nc1nc(C(=O)Nc2ccc(-c3cccc(-c4nc5cccc(C)c5[nH]4)c3)cc2)cs1,100,73,100
CC1CN(S(=O)(=O)c2ccc(NC(=O)c3cc(-c4ccccc4O)n[nH]3)cc2)CC(C)O1 (stereo not given),97,93,21
O=C(NCCCCCN1CCCN(C(=O)Nc2ccc(F)c(C(F)(F)F)c2)CC1)C1CC1c1ccc(Cl)c(Cl)c1 (stereo not given),90,1,61
O=C(NCCN1CCCC1)c1ccc(-c2ccc(-c3nc4cc(C(F)(F)F)ccc4[nH]3)s2)cc1,97,65,31
FC(F)(F)c1ccc2[nH]c(-c3ccc(-c4ccc(CNCC5CCCO5)cc4)cc3)nc2c1.O=C(O)C(F)(F)F (stereo not given),100,100,33
O=C(NCCCCN1CCC(c2ccc3c(c2OCc2ccncc2)CCCC3)CC1)c1ccc(-c2ccc(C(F)(F)F)cc2)cc1,100,92,96
CN(C)CCN1CCN(Cc2ccc(-c3cccc(-c4nc5ccccc5[nH]4)c3)cc2)CC1.O=C(O)C(F)(F)F,100,100,25
Cl.O=C(Nc1ccc(NC2=NCCN2)cc1)Nc1ccc(NC2=NCCN2)cc1,88,72,0
CC1CN(c2cnn(Cc3ccc(NC(=O)Nc4ccc(-c5ccccc5)cc4)cc3)c(=O)c2Cl)CC(C)N1.O=C(O)C(F)(F)F (stereo not given),100,46,82
COc1ccc2nccc([C@@H](O)CN3CCC(NCc4ccc5c(c4)OCCO5)CC3)c2c1.O=C(O)C(=O)O,100,92,9

SMILES,Inhibition [1] [%],Inhibition [2] [%],Inhibition [3] [%]
Br.N=c1n(CCN2CCCCC2)c2ccccc2n1CC(=O)c1cccc([N+](=O)[O-])c1,94,0,10
COc1cc2ccccc2c(CON2C(=N)N=C(N)NC2(C)C)c1OC.Cl,96,10,2
CCCCc1cc(O)c2c(c1)OC(C)(C)C=C2C1=CCN(Cc2ccccc2)CC1,98,3,9
CN(C)CCOc1ccc(N2CCN(CCCCNC(=O)c3ccc(/C=C/c4cc(Cl)cc(Cl)c4)cc3)CC2)cc1,98,84,97
Fc1ccc2c(NN=Cc3ccccc3F)ccnc2c1,100,99,10
CCc1cc(Br)c(CNCCCNc2cc(=O)c3ccccc3[nH]2)s1.Cl,90,45,6
Cl.c1ccc(-c2ccc3c(Nc4ccc5[nH]ncc5c4)ccnc3c2)nc1,100,99,99
Cc1cc(N(C)CCN(C)C)nc(Nc2ccc(Br)cc2)n1,97,23,7
NC1=NC(c2ccccc2)(c2ccccc2)C(=O)N1CCCCc1ccccc1.O=CO,96,81,14
CC(C)(C)c1cc(C(=O)N2CCC(c3ccccn3)CC2)n(Cc2ccccc2)n1,96,90,3
CN1CCCN(Cc2cccc(-c3cccc(NC(=O)c4ccc(Cl)cc4)c3)c2)CC1.O=C(O)C(F)(F)F,100,44,35
Cc1cc(Br)cnc1CCCCNc1cc(=O)c2ccccc2[nH]1.Cl,91,64,0
COc1ccc(-c2cccc(NC(=O)c3ccc(C#N)cc3)c2)cc1CN(C)CCN(C)C.O=C(O)C(F)(F)F,90,18,14
O=C(O)C(F)(F)F.O=S(=O)(NCCN1CCCC1)c1ccc(-c2cccc(CNC3Cc4ccccc4C3)c2)cc1,99,57,55
CCOC(=O)c1cc(=O)c2ccc(OCC#N)cc2o1,88,86,2
O=C(O)C(F)(F)F.O=C1CCCN1CCCNCc1ccc(-c2cccc(-c3nc4cc(F)ccc4[nH]3)c2)cc1,100,8,12
Clc1ccccc1OCc1ccccn1,85,2,2
CN(C)C(=O)c1ccc(CN(Cc2ccc(OC(C)(C)C)cc2)Cc2ccc3c(c2)OCCO3)cc1,95,96,0
CC(CCCCCC(=O)Nc1ccc(CC(C)NCCc2cccc(Cl)c2)cc1)NCCc1cccc(Cl)c1 (stereo not given),91,37,99
CCCOc1ccc(C(=O)Nc2nonc2-c2ccc(OC)c(OC)c2)cc1,99,97,0
